The values below come from PubChem BioAssay (Tox21).

Each structure is given as a SMILES string. Inconclusive results are not listed. A call without a number means that no potency is given here. Unmarked numbers belong to inactive results. Activity calls are given as the source filed them. Unless noted, calls come from the whole dose curve; as a rule, active = well fitted cell-killing curve with a large enough effect in the repeat runs; inconclusive = weak or mixed curves, or effect the other way; inactive = flat fitted curve, though single readings scatter.

The target in the first assay is Estrogen receptor beta (Homo sapiens) (UniProt Q92731). Put plainly: qHTS assay to identify small molecule agonists of the estrogen receptor beta (ER-beta) signaling pathway (AID 1259377; active = well fitted activation curve with a large enough effect in the signal ratio in the repeat runs, not every such curve was filed as active; the % refers to the signal ratio). To be noted: ER-beta-UAS-bla HEK293T, beta-lactamase FRET ratio, 16 h; series mostly up to 92.4 µM. In a few lines: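 Beta-lactamase reporter readout: fluorescence of LiveBLAzer B/G FRET substrate after 2 h at room temperature, following 16 h compound treatment of ER-beta-UAS-bla HEK293T cells at 37C in 2% charcoal-stripped FBS medium.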
Sequence of Estrogen receptor beta (Homo sapiens) (Q92731 whole entry, looked up): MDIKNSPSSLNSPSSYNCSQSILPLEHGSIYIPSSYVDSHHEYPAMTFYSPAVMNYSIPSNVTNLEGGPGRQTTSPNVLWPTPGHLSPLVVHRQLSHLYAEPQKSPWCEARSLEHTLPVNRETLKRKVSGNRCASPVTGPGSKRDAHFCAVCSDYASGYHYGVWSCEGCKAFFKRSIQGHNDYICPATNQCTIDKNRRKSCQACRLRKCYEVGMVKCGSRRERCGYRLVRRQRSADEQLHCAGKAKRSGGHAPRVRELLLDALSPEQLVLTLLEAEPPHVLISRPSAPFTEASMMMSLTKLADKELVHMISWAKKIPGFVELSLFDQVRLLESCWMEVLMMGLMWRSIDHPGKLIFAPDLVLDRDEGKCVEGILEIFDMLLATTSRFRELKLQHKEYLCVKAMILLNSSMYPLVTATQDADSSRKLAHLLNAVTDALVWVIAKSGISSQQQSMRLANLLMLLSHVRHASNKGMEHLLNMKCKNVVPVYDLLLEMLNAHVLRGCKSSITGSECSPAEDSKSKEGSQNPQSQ
(In general: In qHTS, concentration-response curves come from the screen itself.)
For `CC(C)c1ccccc1`, the outcome was inactive.

For the compound `CC(C)CCCCCCc1ccc(OCCOCCO)cc1`, the outcome was inactive.

Consider `Cc1ccsc1C(=CCCN1CCC[C@@H](C(=O)O)C1)c1sccc1C`, for which the outcome was inactive.

`Cc1ncc(CO)c(CN)c1O`: the result was inactive.

In the case of `CC(CNC1CCCCC1)OC(=O)c1ccccc1` (centres undefined), the outcome was inactive.

Turning to `COc1ccc(S(=O)(=O)Nc2nnc(CC(C)C)s2)cc1`, the result was inactive.

Take `Cn1cnc2c(F)c(Nc3ccc(Br)cc3Cl)c(C(=O)NOCCO)cc21`: the result was inactive.

On to `CO[C@@]1(NC(=O)CSCC#N)C(=O)N2C(C(=O)O)=C(CSc3nnnn3C)CS[C@@H]21`, for which the outcome was inactive.

As for `CC(=O)N(CC(O)CN(C(C)=O)c1c(I)c(C(=O)NCC(O)CO)c(I)c(C(=O)NCC(O)CO)c1I)c1c(I)c(C(=O)NCC(O)CO)c(I)c(C(=O)NCC(O)CO)c1I` (centres undefined), the result was inactive.

For the compound `Cc1c(C(=O)NCCO)[n+](=O)c2ccccc2n1[O-]`, the result was inactive.

Regarding `C=Cc1ccccc1`, the result was inactive.

As to `CC(=O)OC(C)OC(C)=O`, the outcome was inactive.

For `CN(C)Cc1ccccc1`, the outcome was inactive.

As to `O=c1oc2c(O)c(O)cc3c(=O)oc4c(O)c(O)cc1c4c23`, the activation is 0.261% [at 19 µM].

With `Cc1cc(S(=O)(=O)O)c(N)cc1Cl`, the result was inactive.

For the compound `O=c1[nH]c(=O)n([C@H]2C[C@H](O)[C@@H](CO)O2)cc1C(F)(F)F`, the outcome was inactive.

As to `CC1=C2[C@H](/C=C(\C)C(=O)O)CC[C@@H](C)[C@H]2CC1`, the result was inactive.

For the compound `Nc1cccc(S(=O)(=O)O)c1`, the result was inactive.

Regarding `FC(F)(F)C(F)(F)C(F)(F)C(F)(F)C(F)(F)C(F)(F)C(F)(F)C(F)(F)Br`, the result was inactive.

On to `N#CSCC(=O)O`, for which the outcome was inactive.

Regarding `CC(=O)O[C@H]1CC[C@@]2(C)C(=CC[C@@H]3[C@@H]2CC[C@]2(C)C(C(C)=O)=CC[C@@H]32)C1`, the outcome was inactive.

Regarding `CCCC(CCC)(C(=O)OCC)C(=O)OCC`, the result was inactive.

For the compound `CC(Oc1c(Cl)cccc1Cl)C1=NCCN1` (centres undefined), the result was inactive.

`CC1=C(CC(=O)O)c2cc(F)ccc2/C1=C\c1ccc(S(C)(=O)=O)cc1`: the outcome was inactive.

As to `CCN(CC)CC1CCCCN1CC(=O)N1c2ccccc2C(=O)Nc2cccnc21` (centres undefined), the outcome was inactive.

Consider `CN1CCN(N)CC1`, for which the outcome was inactive.

Consider `CC1(O)CSC(C)(O)CS1` (centres undefined), for which the result was inactive.

A further assay has the same target. Put plainly: qHTS assay to identify small molecule antagonists of the estrogen receptor beta (ER-beta) signaling pathway (AID 1259378; active = well fitted inhibition curve with a large enough effect in the signal ratio in the repeat runs, not every such curve was filed as active; the % refers to the signal ratio). To be noted: ER-beta-UAS-bla HEK293T, beta-lactamase FRET ratio, 16 h; series mostly up to 92.4 µM. Summed up: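 ER-beta-UAS-bla HEK293T (GripTite) cells in 2% charcoal-stripped FBS medium were preincubated 6 hr at 37C, dosed with compound, then stimulated with 1 nM E2 (final) for 16 hr; beta-lactamase reporter read by B/G FRET fluorescence after 2 hr substrate loading.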
As for `CC(C)c1ccccc1`, the Potency entry is “inactive”.

With `CC(C)CCCCCCc1ccc(OCCOCCO)cc1`, the Potency result was “inactive”.

As to `Cc1ccsc1C(=CCCN1CCC[C@@H](C(=O)O)C1)c1sccc1C`, the Potency result was “inactive”.

Turning to `Cc1ncc(CO)c(CN)c1O`, the Potency entry is “inactive”.

Take `CC(CNC1CCCCC1)OC(=O)c1ccccc1` (centres undefined): the Potency entry was “inactive”.

In the case of `COc1ccc(S(=O)(=O)Nc2nnc(CC(C)C)s2)cc1`, the Potency entry was “inactive”.

Turning to `Cn1cnc2c(F)c(Nc3ccc(Br)cc3Cl)c(C(=O)NOCCO)cc21`, the Potency result is “inactive”.

On to `CO[C@@]1(NC(=O)CSCC#N)C(=O)N2C(C(=O)O)=C(CSc3nnnn3C)CS[C@@H]21`, for which the Potency entry is “inactive”.

In the case of `CC(=O)N(CC(O)CN(C(C)=O)c1c(I)c(C(=O)NCC(O)CO)c(I)c(C(=O)NCC(O)CO)c1I)c1c(I)c(C(=O)NCC(O)CO)c(I)c(C(=O)NCC(O)CO)c1I` (centres undefined), the Potency result is “inactive”.

`Cc1c(C(=O)NCCO)[n+](=O)c2ccccc2n1[O-]`: the Potency result was “inactive”.

`C=Cc1ccccc1`: the Potency entry is “inactive”.

As for `CC(=O)OC(C)OC(C)=O`, the Potency entry is “inactive”.

With `CN(C)Cc1ccccc1`, the Potency result was “inactive”.

Turning to `O=c1oc2c(O)c(O)cc3c(=O)oc4c(O)c(O)cc1c4c23`, the activity, negative = inhibition is -0.396% [at 19 µM].

For `Cc1cc(S(=O)(=O)O)c(N)cc1Cl`, the Potency result is “inactive”.

With `Nc1cccc(S(=O)(=O)O)c1`, the Potency result is “inactive”.

Regarding `FC(F)(F)C(F)(F)C(F)(F)C(F)(F)C(F)(F)C(F)(F)C(F)(F)C(F)(F)Br`, the Potency result was “inactive”.

Regarding `N#CSCC(=O)O`, the Potency entry was “inactive”.

As for `CC(=O)O[C@H]1CC[C@@]2(C)C(=CC[C@@H]3[C@@H]2CC[C@]2(C)C(C(C)=O)=CC[C@@H]32)C1`, the Potency result is “inactive”.

Take `CCCC(CCC)(C(=O)OCC)C(=O)OCC`: the Potency entry is “inactive”.

Turning to `CC(Oc1c(Cl)cccc1Cl)C1=NCCN1` (centres undefined), the Potency result is “inactive”.

As for `OCCN(CCO)c1ccccc1`, the Potency result was “inactive”.

As to `CCN(CC)CC1CCCCN1CC(=O)N1c2ccccc2C(=O)Nc2cccnc21` (centres undefined), the Potency entry is “inactive”.

For `CN1CCN(N)CC1`, the Potency entry is “inactive”.

On to `CC1(O)CSC(C)(O)CS1` (centres undefined), for which the Potency result was “inactive”.

Test system in a further assay: not listed separately
Put plainly: qHTS assay to identify small molecule agonists of the androgen receptor (AR) signaling pathway in the presence of an antagonist - cell viability counter screen (AID 1259379).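 Note: MDA-kb2 human breast cancer cells carrying an MMTV luciferase reporter; nearly all actives have a fitted effect of over 25% in size.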 To be noted: MDA-kb2 viability, CellTiter-Fluor, 16 h; series mostly up to 92.4 µM. In a few lines: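 Each compound was tested at 15 concentrations on MDA-kb2 cells in the presence of 3.0uM nilutamide. Viability was measured by CellTiter-Fluor fluorescence after a 16 hr incubation at 37C in a CO2-free atmosphere.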
With `CC(C)c1ccccc1`, the Potency result was “inactive”.

For the compound `CC(C)CCCCCCc1ccc(OCCOCCO)cc1`, the Potency result is “inactive”.

For the compound `Cc1ccsc1C(=CCCN1CCC[C@@H](C(=O)O)C1)c1sccc1C`, the Potency result is “inactive”.

For `Cc1ncc(CO)c(CN)c1O`, the Potency result is “inactive”.

`CC(CNC1CCCCC1)OC(=O)c1ccccc1` (centres undefined): the Potency result was “inactive”.

`COc1ccc(S(=O)(=O)Nc2nnc(CC(C)C)s2)cc1`: the Potency entry is “inactive”.

With `Cn1cnc2c(F)c(Nc3ccc(Br)cc3Cl)c(C(=O)NOCCO)cc21`, the Potency result was “inactive”.

As for `CO[C@@]1(NC(=O)CSCC#N)C(=O)N2C(C(=O)O)=C(CSc3nnnn3C)CS[C@@H]21`, the Potency entry is “inactive”.

In the case of `C[C@@H]1CN(c2c(F)c(F)c3c(=O)c(C(=O)O)cn(C4CC4)c3c2F)C[C@H](C)N1`, the activity change, negative = cytotoxicity was 1.23% [at 19 µM].

In the case of `CC(=O)N(CC(O)CN(C(C)=O)c1c(I)c(C(=O)NCC(O)CO)c(I)c(C(=O)NCC(O)CO)c1I)c1c(I)c(C(=O)NCC(O)CO)c(I)c(C(=O)NCC(O)CO)c1I` (centres undefined), the Potency result is “inactive”.

`CC(C)(C)c1cccc(O)c1`: the Potency entry is “inactive”.

On to `C[C@@H](N)C(=O)O`, for which the Potency entry was “inactive”.

In the case of `CCC(=O)O[C@]1(C(=O)SCF)[C@H](C)C[C@H]2[C@@H]3C[C@H](F)C4=CC(=O)C=C[C@]4(C)[C@@]3(F)[C@@H](O)C[C@@]21C`, the Potency entry is “inactive”.

As for `Cc1c(C(=O)NCCO)[n+](=O)c2ccccc2n1[O-]`, the Potency entry was “inactive”.

For `C=Cc1ccccc1`, the Potency entry was “inactive”.

On to `CCCNC(C)C(=O)Nc1c(C)csc1C(=O)OC` (centres undefined), for which the Potency entry is “inactive”.

`CCN(CC)CCNC(=O)COc1ccc(Cl)cc1`: the Potency entry was “inactive”.

With `CC(=O)OC(C)OC(C)=O`, the Potency entry is “inactive”.

Turning to `CN(C)Cc1ccccc1`, the Potency result is “inactive”.

On to `O=c1oc2c(O)c(O)cc3c(=O)oc4c(O)c(O)cc1c4c23`, for which the activity change, negative = cytotoxicity was -4.09% [at 19 µM].

In the case of `Cc1cc(S(=O)(=O)O)c(N)cc1Cl`, the Potency result was “inactive”.

With `O=c1[nH]c(=O)n([C@H]2C[C@H](O)[C@@H](CO)O2)cc1C(F)(F)F`, the Potency entry is “inactive”.

As to `CC1=C2[C@H](/C=C(\C)C(=O)O)CC[C@@H](C)[C@H]2CC1`, the Potency result is “inactive”.

For `Nc1cccc(S(=O)(=O)O)c1`, the Potency entry is “inactive”.

Take `FC(F)(F)C(F)(F)C(F)(F)C(F)(F)C(F)(F)C(F)(F)C(F)(F)C(F)(F)Br`: the Potency result is “inactive”.

`N#CSCC(=O)O`: the Potency result is “inactive”.

Regarding `CC(=O)O[C@H]1CC[C@@]2(C)C(=CC[C@@H]3[C@@H]2CC[C@]2(C)C(C(C)=O)=CC[C@@H]32)C1`, the Potency entry was “inactive”.

`CCCC(CCC)(C(=O)OCC)C(=O)OCC`: the Potency result was “inactive”.

`CC(Oc1c(Cl)cccc1Cl)C1=NCCN1` (centres undefined): the Potency entry was “inactive”.

Regarding `CC1=C(CC(=O)O)c2cc(F)ccc2/C1=C\c1ccc(S(C)(=O)=O)cc1`, the Potency result is “inactive”.

With `OCCN(CCO)c1ccccc1`, the Potency entry is “inactive”.

`CCN(CC)CC1CCCCN1CC(=O)N1c2ccccc2C(=O)Nc2cccnc21` (centres undefined): the Potency entry was “inactive”.

Regarding `COC(C)CCO` (centres undefined), the Potency entry was “inactive”.

Regarding `COC(=O)C(C)O` (centres undefined), the Potency result is “inactive”.

`CN1CCN(N)CC1`: the Potency result is “inactive”.

On to `CN1CCN(C2=Nc3cc(F)ccc3Cc3ccccc32)CC1`, for which the Potency entry is “inactive”.

On to `CC1(O)CSC(C)(O)CS1` (centres undefined), for which the Potency result was “inactive”.
